Data taken from the supplement of paper PMC10338343.
± gives the standard deviation.

System: EfPiwi piRISC loaded with piRNA #1 (26 nt)
Assay: pre-steady-state target cleavage rate (min^-1); auxiliary factor: 500 nM Ephydatia muelleri Gtsf1; guide: piRNA #1 5'p-UGAGGUAGUAGGUUGUAUAGUAUCCA; MIWI and MILI are mouse PIWI proteins and EfPiwi is from a freshwater sponge; tags in brackets are library labels; higher = faster piRNA-guided slicing of the target
How it was run: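 Cleave-'n-Seq reactions paired 0.1 nM transcribed, DNA-blocked target RNA library with 1 nM active affinity-purified piRISC holding one synthetic guide, plus or minus 500 nM GTSF1 partner protein, in HEPES–potassium acetate buffer at 33 °C for 0–8 or 0–960 min. After sequencing of uncleaved targets and normalisation to depth and weakly complementary targets, the pre-steady-state cleavage rate was taken from a burst-and-steady-state fit. Three trials were pooled, and k3 was capped at 0.0001 min^-1.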

Sequence	pre-steady-state target cleavage rate
GGAGACCUAACUAUACAACCUACGACCUCA	0.00261 ± 0.0025
GGAGACCAUUCUAUACAUCCUACUACCUCA	0.00435 ± 0.0029
GGAGAGGAUACUAUACAAACUACUACCUCA	0.00673 ± 0.0029
GGAGACCUAACUAUACAACCUACUACCGUCA	0.0162 ± 0.0091
GGAGUGGAUACUAUACACCCUACUACCUCA	0.0673 ± 0.023
GGAGAGGUUACUAUACAACCUACUACCACA	0.00331 ± 0.0014
GGAGACCUAACUAUACAACCUCCUACCUCA	0.00446 ± 0.0029
GGAGUGGAUACUAUACAACCACUACCUCA	0.00771 ± 0.0031
GGAGUCGAUACUAUACAACCUACUACGUCA	0.00643 ± 0.0028
GGAGACCUUACUAUACAACCUACUACCAUCA	0.00369 ± 0.0024
GGAGACGAUACUAUACAUCCUACUUCCUCA	0.00415 ± 0.0023
GGAGUGGAUACUAUACCAACCUACUACCUCA	0.0596 ± 0.021
GGAGACGUUACAAUACAACCUACUACCUCA	0.0105 ± 0.0045
GGAGUGGAUACUAUUCAACCUACUACCUCA	0.0119 ± 0.0052
GGAGAGCAUACUAUACAACCUACUAGCUCA	0.00355 ± 0.0022
GGAGACCUAAUAUACAACCUACUACCUCA	0.0061 ± 0.0043
GGAGACCAAUACUAUACAACCUACUACCUCA	0.5 ± 0.18
GGAGACCUAUGAUAACAACCUACUACGCUCA	< 0.0001
GGAGACCUAACUAUACAAGCUACUACGUCA	0.004 ± 0.0035
GGAGACCUAACUAUAACAACCUACUACCUCA	0.00912 ± 0.005

Sequence	pre-steady-state target cleavage rate
GGAGACCUAACUAUACAACCUACUACCUUCA	0.0285 ± 0.011
GGAGACCAUUACUAUACAACCUACUACCUCA	0.148 ± 0.044
GGAGUCGUUACUAUACAACCUACUACCUCA	0.0129 ± 0.0069
GGAGACCAUACUAUGACAACCUACUACCUCA	0.00762 ± 0.0033
GGAGACGACACUAUACAACCUACUACCUCA	0.114 ± 0.038
GGAGACCAAACUAUACAACCUACUUCCUCA	0.00317 ± 0.0029
GGAGAGGAUACUCAUACAACCUACUACCUCA	0.0605 ± 0.024
GGAGACCUUACUAUACAACCUCCUACCUCA	0.00545 ± 0.003
GGAGUGGAUACUAUUCAUCCUACUACCUCA	0.0078 ± 0.0036
GGAGACCAUACUAUACAACCUAAUACCUCA	0.00857 ± 0.0039
GGAGUGGAUACUAUACAAGCUACUACCUGA	0.00454 ± 0.0019
GGAGAGGAUACUAUACAUCCUACUACGUCA	0.00405 ± 0.0018
GGAGAGGAUACUAUACAACACUACUACCUCA	0.00804 ± 0.0043
GGAGAGGAUACUAUUACAACCUACUACCUCA	0.0933 ± 0.04
GGAGACCUAUCCUAUACAACCUACUACCUCA	0.0903 ± 0.032
GGAGUGUAUACUAUACAACCUACUACCUCA	0.0133 ± 0.0057
GGAGUGAAUACUAUACAACCUACUACCUCA	0.102 ± 0.037
GGAGAGCGAUACUAUACAACCUACUACCUCA	0.0132 ± 0.006
GGAGUGGUUACUUUACAACCUACUACCUCA	0.00342 ± 0.0031
GGAGACGAUACUAUACAACCUACUUCGUCA	0.00672 ± 0.0024
